Data from PubChem BioAssay AID1159580 (chemical genetic matrix, 2015).
About 2,000 (36%) of roughly 5,500 compounds were called active. About 18% were inconclusive and are not listed. Cut-off read from the data, not from the text of the source: active = normalized growth mostly below about 0.91 (no sharp cut-off); inconclusive = no clear call, values can overlap the other calls; inactive = mostly above about 0.92. The list shows a part of the results.

Assay: chemical genetic growth profiling, strain panel (AID 1159580);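 note: tested at 20 µM; growth read once vehicle control cultures reached saturation at 30 °C; 1 = growth at the plate median or of vehicle wells; lower values mean less growth of the strain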
Details: growth OD

Measured: normalized growth

OCc1ccccc1O
inactive: S. cerevisiae deletion strains, locus YKL068W, active compounds read low 0.994 | S. cerevisiae deletion strains, locus YKL085W, strain MDH1 (second series), active compounds read low 0.992 | S. cerevisiae deletion strains, locus YKL085W, strain MDH1, active compounds read low 0.992 | S. cerevisiae deletion strains, locus YKL160W, strain elf1, active compounds read low 1.04 | S. cerevisiae deletion strains, locus YKL190W, strain CNB1, active compounds read low 1.01 | S. cerevisiae deletion strains, locus YKR001C, strain vps1, active compounds read low 0.989 | S. cerevisiae deletion strains, locus YKR026C, strain gcn3, active compounds read low 1.02 | S. cerevisiae deletion strains, locus YKR091W, strain srl3, active compounds read low 1.01 | S. cerevisiae deletion strains, locus YLL001W, strain dnm1, active compounds read low 1.01 | S. cerevisiae deletion strains, locus YLL026W, active compounds read low 1 | S. cerevisiae deletion strains, locus YLL041C, strain sdh2, active compounds read low 1.01 | S. cerevisiae deletion strains, locus YLR027C, strain aat2, active compounds read low 1.02 | S. cerevisiae deletion strains, locus YLR039C, strain RIC1, active compounds read low 0.988 | S. cerevisiae deletion strains, locus YLR058C, strain SHM2, active compounds read low 1.02 | S. cerevisiae deletion strains, locus YLR102C, strain apc9, active compounds read low 0.981 | S. cerevisiae deletion strains, locus YLR113W, strain HOG1, active compounds read low 1.03 | S. cerevisiae deletion strains, locus YLR221C, strain rsa3, active compounds read low 1.02 | S. cerevisiae deletion strains, locus YLR258W, strain gsy2, active compounds read low 1.02 | S. cerevisiae deletion strains, locus YLR262C, strain YPT6 (second series), active compounds read low 1.06 | S. cerevisiae deletion strains, locus YLR262C, strain YPT6, active compounds read low 1.04 | S. cerevisiae deletion strains, locus YLR268W, strain sec22, active compounds read low 0.969 | S. cerevisiae deletion strains, locus YLR320W, strain mms22, active compounds read low 1.02 | S. cerevisiae deletion strains, locus YLR330W, strain CHS5, active compounds read low 1.01 | S. cerevisiae deletion strains, locus YLR342W, strain FKS1 (second series), active compounds read low 1.01 | S. cerevisiae deletion strains, locus YLR342W, strain FKS1, active compounds read low 1.03 | S. cerevisiae deletion strains, locus YLR357W, strain rsc2, active compounds read low 1.08 | S. cerevisiae deletion strains, locus YLR370C, strain arc18, active compounds read low 1.01 | S. cerevisiae deletion strains, locus YLR371W, strain rom2, active compounds read low 0.989 | S. cerevisiae deletion strains, locus YLR384C, strain iki3, active compounds read low 1.01 | S. cerevisiae deletion strains, locus YLR418C, strain cdc73, active compounds read low 0.962 | S. cerevisiae deletion strains, locus YML016C, strain PPZ1, active compounds read low 1.02 | S. cerevisiae deletion strains, locus YML032C, strain rad52, active compounds read low 0.979 | S. cerevisiae deletion strains, locus YML120C, strain ndi1, active compounds read low 1.01 | S. cerevisiae deletion strains, locus YML124C, strain tub3, active compounds read low 0.997 | S. cerevisiae deletion strains, locus YMR058W, strain fet3, active compounds read low 1.02 | S. cerevisiae deletion strains, locus YMR078C, strain ctf18, active compounds read low 0.993 | S. cerevisiae deletion strains, locus YMR125W, strain sto1, active compounds read low 1.01 | S. cerevisiae deletion strains, locus YMR129W, active compounds read low 1.03 | S. cerevisiae deletion strains, locus YMR205C, strain PFK2, active compounds read low 1.03 | S. cerevisiae deletion strains, locus YMR223W, strain ubp8, active compounds read low 0.994 | S. cerevisiae deletion strains, locus YMR231W, strain pep5, active compounds read low 1.01 | S. cerevisiae deletion strains, locus YMR263W, strain SAP30, active compounds read low 1.02 | S. cerevisiae deletion strains, locus YMR307W, strain GAS1, active compounds read low 1.01 | S. cerevisiae deletion strains, locus YNL067W, strain RPL9B, active compounds read low 1.01 | S. cerevisiae deletion strains, locus YNL071W, strain lat1, active compounds read low 1.04 | S. cerevisiae deletion strains, locus YNL128W, strain TEP1, active compounds read low 1.02 | S. cerevisiae deletion strains, locus YNL153C, strain GIM3, active compounds read low 1.01 | S. cerevisiae deletion strains, locus YNL183C, strain NPR1, active compounds read low 1 | S. cerevisiae deletion strains, locus YNL209W, strain ssb2, active compounds read low 1.02 | S. cerevisiae deletion strains, locus YNL233W, strain BNI4, active compounds read low 1.01 | S. cerevisiae deletion strains, locus YNL248C, strain rpa49, active compounds read low 1.04 | S. cerevisiae deletion strains, locus YNL250W, strain rad50, active compounds read low 0.986 | S. cerevisiae deletion strains, locus YNL271C, strain bni1, active compounds read low 0.98 | S. cerevisiae deletion strains, locus YNL298W, strain CLA4, active compounds read low 0.981 | S. cerevisiae deletion strains, locus YNL307C, strain MCK1, active compounds read low 0.989 | S. cerevisiae deletion strains, locus YNL322C, strain KRE1 (second series), active compounds read low 1.03 | S. cerevisiae deletion strains, locus YNL322C, strain KRE1, active compounds read low 1.01 | S. cerevisiae deletion strains, locus YNR049C, strain mso1, active compounds read low 1.02 | S. cerevisiae deletion strains, locus YNR052C, strain pop2, active compounds read low 0.989 | S. cerevisiae deletion strains, locus YOL006C, strain TOP1, active compounds read low 1.06 | S. cerevisiae deletion strains, locus YOL012C, strain htz1 0.829 | S. cerevisiae deletion strains, locus YOL147C, strain pex11, active compounds read low 0.985 | S. cerevisiae deletion strains, locus YOR001W, strain rrp6, active compounds read low 1.03 | S. cerevisiae deletion strains, locus YOR061W, strain CKA2, active compounds read low 1.02 | S. cerevisiae deletion strains, locus YOR069W, strain VPS5, active compounds read low 1.01 | S. cerevisiae deletion strains, locus YOR070C, strain gyp1, active compounds read low 1.03 | S. cerevisiae deletion strains, locus YOR080W, strain dia2, active compounds read low 1.02 | S. cerevisiae deletion strains, locus YOR083W, strain WHI5, active compounds read low 1.02 | S. cerevisiae deletion strains, locus YOR106W, strain vam3, active compounds read low 1.01 | S. cerevisiae deletion strains, locus YOR136W, strain idh2, active compounds read low 0.992 | S. cerevisiae deletion strains, locus YOR144C, strain elg1, active compounds read low 0.991 | S. cerevisiae deletion strains, locus YOR184W, strain ser1, active compounds read low 0.984 | S. cerevisiae deletion strains, locus YOR231W, strain MKK1, active compounds read low 1.03 | S. cerevisiae deletion strains, locus YOR265W, strain rbl2, active compounds read low 1 | S. cerevisiae deletion strains, locus YOR270C, strain vph1, active compounds read low 1.03 | S. cerevisiae deletion strains, locus YOR290C, strain snf2, active compounds read low 1.01 | S. cerevisiae deletion strains, locus YOR316C, strain cot1, active compounds read low 0.996 | S. cerevisiae deletion strains, locus YPL051W, strain arl3, active compounds read low 1.03 | S. cerevisiae deletion strains, locus YPL078C, strain atp4, active compounds read low 1.02 | S. cerevisiae deletion strains, locus YPL106C, strain sse1, active compounds read low 1.07 | S. cerevisiae deletion strains, locus YPL240C, strain hsp82, active compounds read low 1.01 | S. cerevisiae deletion strains, locus YPL241C, strain CIN2, active compounds read low 1.01 | S. cerevisiae deletion strains, locus YPL256C, strain CLN2, active compounds read low 1.07 | S. cerevisiae deletion strains, locus YPR119W, strain clb2, active compounds read low 0.986 | S. cerevisiae deletion strains, locus YPR141C, strain kar3, active compounds read low 0.992 | S. cerevisiae deletion strains, locus YPR163C, strain tif3, active compounds read low 0.994 | S. cerevisiae deletion strains, locus YPR167C, strain met16, active compounds read low 0.989 | S. cerevisiae deletion strains, strain wtn01, active compounds read low 0.973 | S. cerevisiae strains, strain wild type, active compounds read low 1.01
